Laboratory results as given in the supplement of paper PMC6897291.
Counter-ions that a name gives are not always drawn.

test system: U-2932; experiment: growth inhibition by drug alone (1 - RLU/untreated control) (fraction); higher = stronger inhibition; conditions: 10 nM; time (day): 3; 177Lu-lilotomab satetraxetan 0 ug/ml
In short: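 RIVA or U-2932 cells were left untreated or pretreated for 18 h with a radiolabelled anti-CD37 antibody conjugate (~600 MBq/mg) at 0.5 µg/ml for RIVA or 1 µg/ml for U-2932. The cells were then washed and seeded at 3,000 cells/well on plates pre-printed with the Selleck Cambridge Cancer Compound library, dosed at 10/100 nM for RIVA and 10/1,000 nM for U-2932. From day 3, RealTime-Glo luminescence was read daily after 1 h at 37°C. Growth inhibition was taken as one minus RLU over the mean of the untreated no-drug wells, of which there were 48 per plate.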

Structure (SMILES)	growth inhibition by drug alone
Nc1cc(C(F)(F)F)c(-c2cc(N3CCOCC3)nc(N3CCOCC3)n2)cn1	-0.0505
CC(C)(C)c1ccc(S(=O)(=O)/C=C/C#N)cc1	0.0951
C[C@]1(c2nc3c(C(N)=O)cccc3[nH]2)CCCN1 [ABT-888 (Veliparib)]	-0.0659
Cc1ccc(NC(=O)c2ccc(CN3CC[C@H](N(C)C)C3)c(C(F)(F)F)c2)cc1Nc1nccc(-c2cncnc2)n1 [Bafetinib (INNO-406)]	0.0934
C[C@]12CC[C@@H]3c4ccc(O)cc4CC[C@H]3[C@@H]1CCC2=O [Estrone]	0.0961
O=C(c1ccc(OCCN2CCCCC2)cc1)c1c(-c2ccc(O)cc2)sc2cc(O)ccc12 [Evista (Raloxifene Hydrochloride)]	0.0697
CCN(CC)CCNC(=O)c1c(C)[nH]c(/C=C2\C(=O)Nc3ccc(F)cc32)c1C [Sunitinib Malate (Sutent)]	0.0107
CCOc1ccc(Nc2nc(-c3c(C)nc4ccccn34)cs2)cc1	0.225
C=CC(=O)N1CCC[C@@H](n2nc(-c3ccc(Oc4ccccc4)cc3)c3c(N)ncnc32)C1	0.341
CS(=O)(=O)c1cccc(CNc2nc(Nc3ccc4c(c3)CCC(=O)N4)ncc2C(F)(F)F)c1	0.0502
CC(NC(=O)c1ccccc1/N=C/c1c(O)ccc2ccccc12)c1ccccc1 (stereo unspecified) [Sirtinol]	0.0874
CN(Cc1cnc2nc(N)nc(N)c2n1)c1ccc(C(=O)N[C@@H](CCC(=O)O)C(=O)O)cc1 [Abitrexate (Methotrexate)]	-0.0461
OCCn1cc(-c2cnc3nnn(Cc4ccc5ncccc5c4)c3n2)cn1	0.0403
COc1cc(Nc2ncc(F)c(Nc3ccc4c(n3)NC(=O)C(C)(C)O4)n2)cc(OC)c1OC [R406(free base)]	0.0274
COc1cccc2c1C(=O)c1c(O)c3c(c(O)c1C2=O)C[C@@](O)(C(=O)CO)C[C@@H]3O[C@H]1C[C@H](N)[C@H](O)[C@H](C)O1 [Doxorubicin (Adriamycin)]	0.258
CN(NC(=O)CC(=O)NN(C)C(=S)c1ccccc1)C(=S)c1ccccc1 [Elesclomol]	0.796
CN(C)CCOc1ccc(/C(=C(/CCCl)c2ccccc2)c2ccccc2)cc1 [Toremifene Citrate (Fareston, Acapodene)]	0.147
CN1CCN(CCOc2cc(OC3CCOCC3)c3c(Nc4c(Cl)ccc5c4OCO5)ncnc3c2)CC1 [Saracatinib (AZD0530)]	0.0465
CC(C)C[C@H](NC(=O)[C@H](Cc1ccccc1)NC(=O)c1cnccn1)B(O)O [Bortezomib (Velcade)]	0.965
Cn1cncc1[C@@](N)(c1ccc(Cl)cc1)c1ccc2c(c1)c(-c1cccc(Cl)c1)cc(=O)n2C [Tipifarnib (Zarnestra)]	0.0908
COC(=O)c1ccc2c(C(=Nc3ccc(N(C)C(=O)CN4CCN(C)CC4)cc3)c3ccccc3)c(O)[nH]c2c1 [BIBF1120 (Vargatef)]	-0.0536
CC[C@@H]1/C=C(\C)C[C@H](C)C[C@H](OC)[C@H]2O[C@@](O)(C(=O)C(=O)N3CCCC[C@H]3C(=O)O[C@H](/C(C)=C/[C@@H]3CC[C@H](Cl)[C@H](OC)C3)[C@H](C)[C@@H](O)CC1=O)[C@H](C)C[C@@H]2OC [Pimecrolimus]	0.214
CN(C)CCOc1ccc(-c2nc(-c3ccncc3)c(-c3ccc4c(c3)CC/C4=N\O)[nH]2)cc1	-0.0248
COc1ccc(CCN2CCN(CCCc3ccccc3)CC2)cc1OC	0.0269
CNC(=O)c1cc(Oc2ccc(NC(=O)Nc3cc(C(C)(C)C)nn3-c3ccc4ncccc4c3)c(F)c2)ccn1 [DCC-2036 (Rebastinib)]	0.0874
CCC(C)(C)C(=O)O[C@H]1C[C@@H](C)C=C2C=C[C@H](C)[C@H](CC[C@@H]3C[C@@H](O)CC(=O)O3)[C@H]21 [Simvastatin (Zocor)]	-0.0841
CCc1ccc(CCOc2ccc(CC3SC(=O)NC3=O)cc2)nc1 (stereo unspecified) [Pioglitazone (Actos)]	-0.11
O=C(O)C(Cc1c[nH]c2ccccc12)N1C(=O)c2ccccc2C1=O (stereo unspecified)	0.0147

same assay, conditions: 10 nM; time (day): 4; 177Lu-lilotomab satetraxetan 0 ug/ml

Structure (SMILES)	growth inhibition by drug alone
Nc1nc2[nH]cc(CCc3ccc(C(=O)N[C@@H](CCC(=O)O)C(=O)O)cc3)c2c(=O)[nH]1 [Pemetrexed]	-0.0188
COc1cc2nccc(Oc3ccc(NC(=O)Nc4cc(C)on4)c(Cl)c3)c2cc1OC [Tivozanib (AV-951)]	0.0745
CCC(=O)N1CCN(c2ccc(-n3c(=O)ccc4cnc5ccc(-c6cnc7ccccc7c6)cc5c43)cc2C(F)(F)F)CC1 [Torin 1]	0.128
COc1cccc2c1C(=O)c1c(O)c3c(c(O)c1C2=O)C[C@@](O)(C(=O)CO)C[C@@H]3O[C@H]1C[C@H](N)[C@@H](O)[C@H](C)O1 [Epirubicin Hydrochloride]	0.0793
Clc1ccc(Nc2nnc(Cc3ccncc3)c3ccccc23)cc1 [Vatalanib dihydrochloride (PTK787)]	0.0329
COc1cc2nccc(Oc3ccc(NC(=O)C4(C(=O)Nc5ccc(F)cc5)CC4)cc3)c2cc1OC [XL-184 free base (Cabozantinib)]	0.0841
C[C@@H](O[C@H]1OCCN(Cc2n[nH]c(=O)[nH]2)[C@H]1c1ccc(F)cc1)c1cc(C(F)(F)F)cc(C(F)(F)F)c1 [Aprepitant (MK-0869)]	-0.0554
COc1cc2c(cc1O)CC[C@@H]1[C@@H]2CC[C@]2(C)[C@@H](O)CC[C@@H]12 [2-Methoxyestradiol]	-0.0559
CNCc1ccc(-c2[nH]c3cc(F)cc4c3c2CCNC4=O)cc1	0.0535
CC[C@@]1(O)C(=O)OCc2c1cc1n(c2=O)Cc2cc3c(CN(C)C)c(O)ccc3nc2-1 [Topotecan HCl]	0.494
Nc1cc(C(F)(F)F)c(-c2cc(N3CCOCC3)nc(N3CCOCC3)n2)cn1	-0.0268
CC(C)(C)c1ccc(S(=O)(=O)/C=C/C#N)cc1	0.0673
C[C@]1(c2nc3c(C(N)=O)cccc3[nH]2)CCCN1 [ABT-888 (Veliparib)]	-0.0358
Cc1ccc(NC(=O)c2ccc(CN3CC[C@H](N(C)C)C3)c(C(F)(F)F)c2)cc1Nc1nccc(-c2cncnc2)n1 [Bafetinib (INNO-406)]	0.0624
C[C@]12CC[C@@H]3c4ccc(O)cc4CC[C@H]3[C@@H]1CCC2=O [Estrone]	0.0749
O=C(c1ccc(OCCN2CCCCC2)cc1)c1c(-c2ccc(O)cc2)sc2cc(O)ccc12 [Evista (Raloxifene Hydrochloride)]	0.04
CCN(CC)CCNC(=O)c1c(C)[nH]c(/C=C2\C(=O)Nc3ccc(F)cc32)c1C [Sunitinib Malate (Sutent)]	0.0161
CCOc1ccc(Nc2nc(-c3c(C)nc4ccccn34)cs2)cc1	0.209
C=CC(=O)N1CCC[C@@H](n2nc(-c3ccc(Oc4ccccc4)cc3)c3c(N)ncnc32)C1	0.519

Structure (SMILES)	growth inhibition by drug alone
CS(=O)(=O)c1cccc(CNc2nc(Nc3ccc4c(c3)CCC(=O)N4)ncc2C(F)(F)F)c1	0.00856
CC(NC(=O)c1ccccc1/N=C/c1c(O)ccc2ccccc12)c1ccccc1 (stereo unspecified) [Sirtinol]	0.0846
CN(Cc1cnc2nc(N)nc(N)c2n1)c1ccc(C(=O)N[C@@H](CCC(=O)O)C(=O)O)cc1 [Abitrexate (Methotrexate)]	-0.0435
OCCn1cc(-c2cnc3nnn(Cc4ccc5ncccc5c4)c3n2)cn1	0.00489
COc1cc(Nc2ncc(F)c(Nc3ccc4c(n3)NC(=O)C(C)(C)O4)n2)cc(OC)c1OC [R406(free base)]	-0.00454
COc1cccc2c1C(=O)c1c(O)c3c(c(O)c1C2=O)C[C@@](O)(C(=O)CO)C[C@@H]3O[C@H]1C[C@H](N)[C@H](O)[C@H](C)O1 [Doxorubicin (Adriamycin)]	0.293
CN(NC(=O)CC(=O)NN(C)C(=S)c1ccccc1)C(=S)c1ccccc1 [Elesclomol]	0.791
CN(C)CCOc1ccc(/C(=C(/CCCl)c2ccccc2)c2ccccc2)cc1 [Toremifene Citrate (Fareston, Acapodene)]	0.112
CN1CCN(CCOc2cc(OC3CCOCC3)c3c(Nc4c(Cl)ccc5c4OCO5)ncnc3c2)CC1 [Saracatinib (AZD0530)]	0.00941
CC(C)C[C@H](NC(=O)[C@H](Cc1ccccc1)NC(=O)c1cnccn1)B(O)O [Bortezomib (Velcade)]	0.971
Cn1cncc1[C@@](N)(c1ccc(Cl)cc1)c1ccc2c(c1)c(-c1cccc(Cl)c1)cc(=O)n2C [Tipifarnib (Zarnestra)]	0.0396
COC(=O)c1ccc2c(C(=Nc3ccc(N(C)C(=O)CN4CCN(C)CC4)cc3)c3ccccc3)c(O)[nH]c2c1 [BIBF1120 (Vargatef)]	-0.0365
CC[C@@H]1/C=C(\C)C[C@H](C)C[C@H](OC)[C@H]2O[C@@](O)(C(=O)C(=O)N3CCCC[C@H]3C(=O)O[C@H](/C(C)=C/[C@@H]3CC[C@H](Cl)[C@H](OC)C3)[C@H](C)[C@@H](O)CC1=O)[C@H](C)C[C@@H]2OC [Pimecrolimus]	0.249
CN(C)CCOc1ccc(-c2nc(-c3ccncc3)c(-c3ccc4c(c3)CC/C4=N\O)[nH]2)cc1	-0.0722
COc1ccc(CCN2CCN(CCCc3ccccc3)CC2)cc1OC	-0.00972
CNC(=O)c1cc(Oc2ccc(NC(=O)Nc3cc(C(C)(C)C)nn3-c3ccc4ncccc4c3)c(F)c2)ccn1 [DCC-2036 (Rebastinib)]	0.0635
CCC(C)(C)C(=O)O[C@H]1C[C@@H](C)C=C2C=C[C@H](C)[C@H](CC[C@@H]3C[C@@H](O)CC(=O)O3)[C@H]21 [Simvastatin (Zocor)]	-0.0759
CCc1ccc(CCOc2ccc(CC3SC(=O)NC3=O)cc2)nc1 (stereo unspecified) [Pioglitazone (Actos)]	-0.125
O=C(O)C(Cc1c[nH]c2ccccc12)N1C(=O)c2ccccc2C1=O (stereo unspecified)	0.0153
